Wnt bcat act = Wnt/beta-catenin pathway activators, primary screen, cell-based, plate reader, single point | hit rate 1.2% among 300,000 | AID 743398, 2014 | Wnt/beta-catenin reporter cell assay, activator | activation, % at 9.35 µM; in the data active means activation above about 30%, passing the limit was not always enough; inconclusive means no clear call, values can overlap the other calls;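 further: 0% = neutral control wells and 100% = positive control wells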
MITF act = activators of MITF-driven TRPM1 promoter reporter, primary screen, cell-based, SK-MEL-5, luciferase, single point | SK-MEL-5 TRPM1-promoter luciferase, 24 h; % of positive control, neutral wells = 0 | activation, % at 12.5 µM | hit rate 0.75% among 300,000 | AID 588334, 2011;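 active means mean activation of at least 80% with every replicate also reaching 80%; inconclusive means mean reaches 80% but some replicate falls short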;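 further: 0% = neutral control wells and 100% = parthenolide positive control wells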
HSF1 activator = HSF-1 activators, primary screen, NIH3T3-HGL cells, MG132 stress, luminescence, single point; NIH3T3-HGL HSF-1 luciferase reporter, 8 h; 100% = twice DMSO control signal; activation, % at 9 µM; hit rate 1.7% among 300,000;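 active means mean replicate activation of at least 50% with a set share of replicates each reaching 50%; inconclusive means only one of those two conditions met; inactive means mean below 50% and too few replicates reaching it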;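 further: 0% = median of the neutral control wells and 100% = twice that signal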
esBAF inh = Bmi1 luciferase reporter increase in mESCs, primary screen, esBAF inhibitor project, mouse ES cells, Bmi1 luciferase knock-in, single point. hit rate 2% among 350,000. 24 h; 100% = twice the neutral-well signal. AID 602393, 2012. reporter increase, % at 12.5 µM; in the data active means activation above about 40%; inconclusive means no clear call, values can overlap the other calls;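 further: 0% = median of the plate's neutral control wells and 100% = double that signal; a rise in the Bmi1 reporter signal indicates esBAF inhibition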
HSF1 inh = HSF1 inhibitors in luciferase reporter cells, primary screen, cell-based, NIH3T3, luminescence. AID 2098, 2009. NIH3T3-HGL HSE-luciferase, MG132-induced, luminescence 8 h; hits give low values. hit rate 0.77% among 300,000. activity change, negative = inhibition, % at 7.5 µM (by protocol);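 active means more than half of replicate wells show activity change below -50%, luminescence cut by over half; inconclusive means some wells, but at most half, below -50%; inactive means no replicate well below -50%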;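 further: luciferase reports HSF-1 transcriptional activity via heat shock element; 0% = median of DMSO wells and -100% = zero luminescence signal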
An asterisk follows results filed as active; ? = inconclusive; nt = not tested or not shown. Compounds with a hit are over-represented: about 3.9% of the library has one in this group of screens.

SMILES	Wnt bcat act	MITF act	HSF1 activator	esBAF inh	HSF1 inh
C[C@@H]1CN([C@@H](C)CO)C(=O)c2cc(C3=CCCC3)cnc2O[C@@H]1CN(C)C(=O)CN1CCOCC1	nt	nt	nt	0	nt
CC1CCCCN1C(=O)COc1ccccc1F (stereo unspecified)	0	9	56*	6	19
CCN(C[C@H]1[C@H](c2ccc(C3=CCCCC3)cc2)[C@H](CO)N1CC1CC1)C(C)=O	nt	nt	nt	3	nt
Cc1cccc(NC(=S)N=Nc2c(O)[nH]c3ccccc23)c1	-12	-1	90*	nt	55
CCOC(=O)/C(N=Nc1ccc2c(c1)OCO2)=C(\C)O	7	115*	-2	nt	7
O=C(CNCCO)N1CCc2ccccc21	nt	-8	-5	-3	-3
COc1ccc(C(=O)/C=C/c2ccccc2F)c(OC(=O)c2ccc([N+](=O)[O-])cc2)c1	35*	10	2	24	8
CN(Cc1cccs1)C(=O)c1ccc(S(=O)(=O)N2CCCCC2)cc1	-3	0	16	nt	9
O=C(O)c1ccc2oc(SCC(=O)N3CCCCC3)nc2c1	nt	nt	35	59*	15
COc1ccc(/C=C/C(=O)Nc2cc(=O)n(C)c(=O)n2C)cc1	nt	39	60*	nt	27
CNC(=O)C[C@H]1CC[C@@H]2[C@@H](COc3ccc(NC(=O)c4cccc(OC)c4)cc3C(=O)N2C)O1	nt	nt	nt	0	nt
COc1cccc2sc3ccc(NCCC4CCCN4C)cc3c(=O)c12 (stereo unspecified)	3	-43	4	9	4
Cc1ccc(/C=C(\CCC(=O)O)c2nc3ccccc3s2)cc1[N+](=O)[O-]	0	7	45	nt	12
COc1ccccc1C(=O)OCC(=O)c1cccc([N+](=O)[O-])c1	-3	10	-83	nt	-76*
C[C@@H]1CN([C@@H](C)CO)S(=O)(=O)c2ccc(-c3cccc(F)c3)cc2O[C@H]1CN(C)S(=O)(=O)c1ccc(F)cc1	nt	nt	nt	12	nt
Cc1cc(C(=O)COc2cccc([N+](=O)[O-])c2)c(C)n1C1CC1	-2	105*	nt	71*	nt
Cn1nnc2cc(NC(=O)Nc3ccccc3F)ccc21	50*	nt	nt	22	nt
CCCC(=O)Nc1nc2ccc(C(=O)OCC)cc2s1	20	92*	25	65*	16
Cc1cc(C)cc(OC(=O)CS(=O)c2ccc(C(F)(F)F)cc2[N+](=O)[O-])c1 (stereo unspecified)	10	nt	171*	1	125
Cc1ccc(/C=C2\SC(=S)N(CCCC(=O)NNC(=O)c3ccccc3O)C2=O)cc1	-6	-92	-56	-86	-52*
CCCCCCN1C=CC(=C2C(=O)c3ccccc3C2=O)C=C1	-4	-79	-59	-79	?
C[C@@H]1CN([C@@H](C)CO)C(=O)c2cc(NC(=O)c3ccccc3)ccc2O[C@@H](C)CCCCO[C@@H]1CN(C)C(=O)Nc1cccc2ccccc12	nt	nt	nt	-2	nt
COc1ccc2[nH]c(=O)c(CN(Cc3ccccc3)C(=S)NCC3CCCO3)cc2c1 (stereo unspecified)	1	4	10	nt	6
Cc1ccc(-c2ccc([C@@H]3[C@@H](CO)N4CCCCN(C(=O)c5ccc(F)cc5)C[C@H]34)cc2)cc1	nt	nt	nt	-5	nt
CCOc1ccc2nc(NC(=O)Nc3ccccc3)sc2c1	nt	63	74*	nt	29
SMILES	Wnt bcat act	MITF act	HSF1 activator	esBAF inh	HSF1 inh
CN(C)c1cccc(-c2nnc(SCCCC#N)o2)c1	41*	43	14	13	15
COc1c(N2CCN(C(=S)NC3CC4CCC3C4)C(C)C2)c(F)cc2c(=O)c(C(=O)O)cn(C3CC3)c12 (stereo unspecified)	-2	-4	-68	nt	-55*
Cc1cccc(-c2cc3nc4c(c(N5CCCC(O)C5)n3n2)CCC4)c1 (stereo unspecified)	3	8	7	8	1
Cc1cccc(Oc2coc3cc(OC(=O)c4cccs4)ccc3c2=O)c1	nt	9	59*	nt	29
CCN1[C@H](C(=O)N(C)C)[C@@H](CO)[C@@H]2Cn3c(ccc(-c4cccc(C(=O)N(C)C)c4)c3=O)[C@@H]21	nt	nt	nt	-3	nt
CCc1nn(CC(=O)N2CCC(C(N)=O)CC2)c(=O)c2cc3occc3n12	3	1	-75	-13	-67*
Cc1ccc(CCNC(=O)C2CCC(=O)N(Cc3ccccc3F)C2)o1 (stereo unspecified)	17	25	12	55*	3
Cc1cccnc1NC(=O)Nc1cccc(Cl)c1	26	91*	-27	?	-9
O=C(Nc1nc2c(s1)COc1ccccc1-2)c1cccs1	1	nt	12	-3	4
O=[N+]([O-])c1ccc(COn2nnc3ccccc32)cc1	1	27	30	nt	20
O=C(Nc1csc([N+](=O)[O-])c1)Nc1ccccc1Cl	27	nt	10	nt	-9
CCCC#Cc1ccc2c(c1)O[C@H](CN(C)C(=O)Nc1ccc(OC)cc1)[C@@H](C)CN([C@@H](C)CO)S2(=O)=O	nt	nt	nt	3	nt
CCCn1c(=O)c2ccccc2n2c(SCc3nc4ccccc4s3)nnc12	27	22	nt	42*	nt
CCc1sc(C(=O)Nc2ncccc2C)cc1C	1	15	-3	54*	-1
O=C(CN1CCOCC1)NCC[C@H]1CC[C@H](NC(=O)Nc2ccc(Cl)cc2)[C@H](CO)O1	nt	nt	nt	-4	nt
O=C(NCCSc1ccccc1)c1cncc(Br)c1	nt	36	20	76*	11
C[C@@H]1CN([C@@H](C)CO)C(=O)Cc2cc(NC(=O)c3ccncc3)ccc2O[C@H]1CN(C)Cc1ccc(Cl)c(Cl)c1	nt	nt	nt	-10	nt
COc1ccc(-c2noc(CCC(=O)NCCc3ccccc3)n2)cc1	0	-1	8	-1	-1
CO[C@@H]1CN(C)C(=O)c2cc(NC(=O)C3CC3)ccc2OC[C@H](C)N(Cc2cncnc2)C[C@H]1C	nt	nt	nt	-2	nt
O=C(O)c1cc([N+](=O)[O-])c(NCCC2=CCCCC2)c([N+](=O)[O-])c1	-3	-4	59*	nt	20
Cc1nc(-c2ccccc2)cc(-c2ccccc2)n1	-3	5	-1	4	3
O=C(CSc1ccc(F)cc1)Nc1ccc(C2SCCS2)cc1	9	nt	60*	45*	46
O=C(/C=C/c1ccccc1)Nc1cc(NC(=O)/C=C/c2ccccc2)cc(C(=O)O)c1	1	-17	-14	-6	-3
CC(C)(CNC(=O)c1ccc(-c2ccccc2Cl)o1)N1CCOCC1	9	70	20	71*	10
CC(C)CC(=O)Nc1ccc(N2CCOCC2)cc1	nt	14	98*	7	46
CCCN(C)C[C@@H]1Oc2cc(-c3cccnc3)ccc2S(=O)(=O)N([C@@H](C)CO)C[C@@H]1C	nt	nt	nt	3	nt
O=C(/C=C/c1cccc(F)c1)Nc1nccs1	21	58	45	86*	7
Cc1cc(N)n2ncc(-c3ccccc3)c2n1	nt	65	9	51*	31

Assay outcomes (PubChem)
